Assay results taken from the antibiotic and cytotoxicity screens of Wong et al. (2023).
About 3,300 (8.5%) of roughly 39,000 compounds were called active. The full list was thinned out, with actives kept by preference.

These compounds were tested on HepG2 (assay: cytotoxicity call (relative viability < 0.9)). Settings: 10 µM.

Structure (SMILES) | cytotoxicity call
Cc1n[nH]c(C)c1S(=O)(=O)N1CCCC1 | inactive
COc1ccc(NC(=O)N(C)C[C@@H]2OCc3ccccc3-c3c(n(C)c4ccccc34)C(=O)N([C@@H](C)CO)C[C@@H]2C)cc1 | inactive
C[C@H](CO)N1C[C@H](C)[C@H](CN(C)S(=O)(=O)c2ccc(F)cc2)Oc2ccc(NC(=O)Nc3ccc(C(F)(F)F)cc3)cc2C1=O | inactive
C[C@@H]1CN([C@H](C)CO)C(=O)Cc2cc(NS(=O)(=O)c3cccs3)ccc2O[C@@H]1CN(C)Cc1ccc(Oc2ccccc2)cc1 | active
COc1ccc(NC(=O)N(C)C[C@@H]2OCCCC[C@H](C)Oc3ccc(NS(=O)(=O)c4ccc(OC)cc4)cc3C(=O)N([C@H](C)CO)C[C@H]2C)cc1 | inactive
CO[C@H]1CN(C)C(=O)c2cc(NS(=O)(=O)c3cn(C)cn3)ccc2OC[C@@H](C)N(CCC(F)(F)F)C[C@@H]1C | inactive
COc1ccccc1CNC(=O)C[C@@H]1C[C@@H]2c3cc(NC(=O)c4ccc5c(c4)OCO5)ccc3O[C@@H]2[C@@H](CO)O1 | inactive
Nc1ncnc2c1ncn2[C@H]1O[C@@H](CO)[C@H](O)[C@@H]1S | inactive
Cc1noc(C)c1NC(=O)Nc1ccc2c(c1)CC(=O)N([C@H](C)CO)C[C@H](C)[C@@H](CN(C)C(=O)Nc1cccc3ccccc13)O2 | inactive
O=c1[nH]c(=O)c2cc(Br)ccc2[nH]1 | active
CC(C)NC(=O)N(C)C[C@H]1OCCCC[C@H](C)Oc2ccc(NC(=O)C3CCCCC3)cc2C(=O)N([C@H](C)CO)C[C@H]1C | inactive
CCCN(C)C[C@H]1OCCCC[C@@H](C)Oc2ccc(NC(=O)Nc3ccc(C(F)(F)F)cc3)cc2C(=O)N([C@H](C)CO)C[C@H]1C | inactive
NCc1ccno1 | inactive
COC(=O)CC[C@H]1CCCNC1 | inactive
C[C@@H]1CN([C@@H](C)CO)C(=O)c2cc(NC(=O)C3CCCCC3)ccc2O[C@@H](C)CCCCO[C@H]1CN(C)C(=O)Nc1cccc2ccccc12 | inactive
C[C@@H]1CN([C@@H](C)CO)C(=O)c2cccc(NC(=O)c3nc4ccccc4s3)c2O[C@@H]1CN(C)Cc1ccc(Oc2ccccc2)cc1 | inactive
C[C@@H]1CN([C@H](C)CO)C(=O)c2cc(NC(=O)Nc3ccccc3)ccc2O[C@H]1CN(C)S(=O)(=O)c1cn(C)cn1 | active
O=C(C[C@H]1CC[C@@H]2[C@H](COC[C@@H](O)CN2S(=O)(=O)c2ccccc2)O1)N1CCOCC1 | inactive
COc1ccc(CN(C)C[C@H]2Oc3ccc(NC(=O)Nc4cccc5ccccc45)cc3CC(=O)N([C@@H](C)CO)C[C@H]2C)cc1 | active
C[C@@H]1CN([C@H](C)CO)C(=O)Cc2cc(NC(=O)Nc3ccc(F)cc3)ccc2O[C@@H]1CN(C)Cc1ccc(C(=O)Nc2ccccc2N)cc1 | active
C[C@H](CO)N1C[C@H](C)[C@@H](CN(C)S(C)(=O)=O)Oc2c(cccc2N(C)C)C1=O | inactive
C[C@@H]1CN([C@@H](C)CO)C(=O)Cc2cc(NS(=O)(=O)c3ccc(F)cc3)ccc2O[C@@H]1CN(C)CC1CC1 | inactive

Structure (SMILES) | cytotoxicity call
COc1cccc(NC(=O)N(C)C[C@H]2Oc3cc(C#CC4(O)CCCC4)ccc3S(=O)(=O)N([C@@H](C)CO)C[C@H]2C)c1 | inactive
NC(=S)c1ccc(-n2cncn2)nc1 | inactive
COc1ccc(/C=C/CN(C/C=C/c2ccc(OC)cc2)CCCNS(=O)(=O)c2cccc3cnccc23)cc1 | inactive
O=C(C[C@H]1CC[C@@H](NS(=O)(=O)c2ccccc2F)[C@H](CO)O1)NCCCN1CCOCC1 | inactive
C[C@H](CO)N1C[C@H](C)[C@@H](CN(C)C(=O)Nc2ccc(C(F)(F)F)cc2)Oc2c(NC(=O)c3ccc(-c4nccs4)cc3)cccc2C1=O | inactive
Nc1ccn([C@@H]2O[C@H](CO)[C@@H](O)[C@H]2O)c(=O)n1 | inactive
C[C@H]1CCCCO[C@@H](CN(C)C(=O)Nc2cccc3ccccc23)[C@@H](C)CN([C@@H](C)CO)C(=O)c2cc(NS(C)(=O)=O)ccc2O1 | inactive
Cc1noc(C)c1S(=O)(=O)N(C)C[C@@H]1Oc2ccc(NC(=O)CCCN(C)C)cc2C(=O)N([C@@H](C)CO)C[C@@H]1C | inactive
COc1ccc([Si](C)(C)[C@H]2[C@H](CCO)O[C@@]3(C(=O)N(Cc4cccc(N5C(=O)c6cccc7cccc5c67)c4)c4ccccc43)[C@@H]2C)cc1 | active
Nc1nc2nc[nH]c2c(=O)[nH]1 | inactive
CNS(=O)(=O)c1ccc(C)cc1 | inactive
COc1cc2nc(N(C)CCCNC(=O)C3CCCO3)nc(N)c2cc1OC.Cl (stereo unspecified) | inactive
C[C@@H]1CN([C@@H](C)CO)C(=O)c2cc(NS(=O)(=O)c3ccccc3)ccc2O[C@@H]1CN(C)Cc1ccc(-c2ccccc2)cc1 | active
C#CCN(O[C@@H](/C=C/[C@@H](O)CCn1cc(-c2cccc(/C=C/C(=O)NO)c2)nn1)C1CC1)[C@@H](Cc1ccccc1)C(=O)OC | inactive
C[C@H](CO)N1C[C@H](C)[C@H](CN(C)CC2CCCCC2)OCCCC[C@H](C)Oc2ccc(NC(=O)C3CCCCC3)cc2C1=O | inactive
C[C@H]1CN([C@@H](C)CO)C(=O)c2cc(NC(=O)Cc3cn(C)c4ccccc34)ccc2O[C@@H]1CN(C)C(=O)Nc1ccc(C(F)(F)F)cc1 | active
CC(C)NC(=O)N(C)C[C@H]1OCCCC[C@H](C)Oc2ccc(NS(=O)(=O)c3cn(C)cn3)cc2C(=O)N([C@@H](C)CO)C[C@@H]1C | inactive
O=C(NCC1(c2nc(-c3ccccc3)cs2)CCOCC1)c1cccc(-c2noc(C(F)(F)F)n2)c1 | inactive
C[C@H]1CN([C@@H](C)CO)C(=O)c2cc(NC(=O)Nc3ccc(C(F)(F)F)cc3)ccc2O[C@H]1CN(C)C(=O)NC1CCCCC1 | inactive
C[C@@H]1CN([C@@H](C)CO)C(=O)Cc2cc(NC(=O)CCCCCC(=O)Nc3ccccc3N)ccc2O[C@@H]1CN(C)Cc1ccccc1 | inactive
C[C@@H]1CN([C@H](C)CO)C(=O)Cc2cc(NC(=O)C3CC3)ccc2O[C@@H]1CN(C)Cc1ccc(Oc2ccccc2)cc1 | active
COc1ccc(NC(=O)Nc2cccc3c2O[C@H](CN(C)Cc2ccc(Oc4ccccc4)cc2)[C@H](C)CN([C@H](C)CO)C3=O)cc1 | inactive

Structure (SMILES) | cytotoxicity call
C[C@H](CO)N1C[C@H](C)[C@H](CN(C)Cc2ccc(-c3ccccc3)cc2)Oc2ccc(NS(=O)(=O)c3cccs3)cc2C1=O | inactive
C[C@@H]1CCCCO[C@@H](CN(C)CC2CCCCC2)[C@H](C)CN([C@H](C)CO)C(=O)c2cc(NS(=O)(=O)c3ccccc3)ccc2O1 | inactive
CCN(CC)CCOCCOC(=O)C(CC)(CC)c1ccccc1.O=C(O)CC(O)(CC(=O)O)C(=O)O | inactive
C[C@@H]1CN([C@H](C)CO)C(=O)c2cc(NS(=O)(=O)c3ccc(F)cc3)ccc2O[C@@H]1CN(C)Cc1ccc(Oc2ccccc2)cc1 | active
C[C@@H]1CN([C@@H](C)CO)C(=O)c2cccc(NS(=O)(=O)c3ccccc3)c2O[C@H]1CN(C)S(=O)(=O)c1cn(C)cn1 | inactive
C[C@H]1CN([C@@H](C)CO)C(=O)c2cccc(NC(=O)c3nc4ccccc4s3)c2O[C@H]1CN(C)C(=O)Nc1cccc2ccccc12 | inactive
Cc1noc(C)c1S(=O)(=O)Nc1ccc2c(c1)C(=O)N([C@H](C)CO)C[C@@H](C)[C@H](CN(C)S(=O)(=O)c1ccccc1)O2 | inactive
C[C@H](CO)N1C[C@H](C)[C@@H](CN(C)Cc2cccc(F)c2)OCc2ccccc2-c2c(n(C)c3ccccc23)C1=O | inactive
CO[C@H](CN(C)C(=O)c1ccc2c(c1)OCO2)[C@H](C)CN([C@@H](C)CO)S(=O)(=O)c1ccc(C)cc1 | inactive
COc1ccccc1C#Cc1ccc2c(c1)O[C@H](CN(C)Cc1ccncc1)[C@@H](C)CN([C@@H](C)CO)S2(=O)=O | active
COc1ccc(NC(=O)Nc2ccc3c(c2)C(=O)N([C@@H](C)CO)C[C@H](C)[C@H](CN(C)C(=O)C2CCCCC2)OCCCC[C@@H](C)O3)cc1 | inactive
Cc1ccc(S(=O)(=O)Nc2ccc3c(c2)C(=O)N([C@H](C)CO)C[C@@H](C)[C@H](CN(C)S(=O)(=O)c2ccc(Cl)cc2)OCCCC[C@@H](C)O3)cc1 | active
C[C@@H]1CN([C@@H](C)CO)C(=O)c2cc(C#CCN(C)C)cnc2O[C@H]1CN(C)Cc1cccc(C(=O)O)c1 | inactive
C[C@@H]1CN([C@@H](C)CO)C(=O)c2cc(NS(=O)(=O)c3cn(C)cn3)ccc2O[C@@H](C)CCCCO[C@@H]1CN(C)C(=O)CCCN(C)C | inactive
C[C@H]([C@@H](N)C(=O)N[C@H](C(=O)O)[C@H]1O[C@@H](n2ccc(O)cc2=O)[C@@H](O)[C@H]1O)[C@@H](C)c1ccc(O)cn1 | inactive
COc1ccc(S(=O)(=O)Nc2cccc3c2O[C@H](CN(C)Cc2ccc(-c4ccccc4)cc2)[C@H](C)CN([C@@H](C)CO)C3=O)cc1 | inactive
C[C@@H]1CN([C@@H](C)CO)C(=O)c2cccc(NS(=O)(=O)c3cn(C)cn3)c2O[C@@H]1CN(C)Cc1ccncc1 | inactive
COc1ccc2c3c(n(c2c1)C)[C@@H](CO)N(C[C@]13CCN(CC1)S(=O)(=O)c1cn(cn1)C)C(=O)Nc1ccc(cc1)F | inactive
C[C@H](CO)N1C[C@H](C)[C@H](CN(C)Cc2ccc3c(c2)OCO3)Oc2ccc(NC(=O)Nc3ccc(C(F)(F)F)cc3)cc2CC1=O | active
Cc1ccc(S(=O)(=O)N2C[C@@H](O)COC[C@@H]3O[C@@H](CC(=O)NCc4ccc(Cl)c(Cl)c4)CC[C@H]32)cc1 | active
COc1ccc(NC(=O)N(C)C[C@@H]2OCCCC[C@@H](C)Oc3ccc(NC(=O)Nc4ccc5c(c4)OCO5)cc3C(=O)N([C@H](C)CO)C[C@H]2C)cc1 | inactive
C[C@H]1CN([C@@H](C)CO)C(=O)c2cc(NC(=O)Cc3cn(C)c4ccccc34)ccc2O[C@H]1CN(C)C(=O)Nc1ccc(C(F)(F)F)cc1 | inactive
